Legend:
Assay in all cases: DAPPL (digital affinity profiling via proximity ligation, sequencing); 10 mM Tris-HCl pH 7.5, 50 mM NaCl, 1 mM DTT, 4% glycerol, room temperature, 30 min; GST-TFs on glutathione beads, 16-mer random dsDNA library, 0.1% formaldehyde crosslink after washing; high values mean tight binding
Conditions in all cases: protein: recombinant; tags: N-terminal GST; dsDNA, one strand shown
ERF = target: T1, ERF (Homo sapiens, UniProt P50548 1-548)
T1 sequence: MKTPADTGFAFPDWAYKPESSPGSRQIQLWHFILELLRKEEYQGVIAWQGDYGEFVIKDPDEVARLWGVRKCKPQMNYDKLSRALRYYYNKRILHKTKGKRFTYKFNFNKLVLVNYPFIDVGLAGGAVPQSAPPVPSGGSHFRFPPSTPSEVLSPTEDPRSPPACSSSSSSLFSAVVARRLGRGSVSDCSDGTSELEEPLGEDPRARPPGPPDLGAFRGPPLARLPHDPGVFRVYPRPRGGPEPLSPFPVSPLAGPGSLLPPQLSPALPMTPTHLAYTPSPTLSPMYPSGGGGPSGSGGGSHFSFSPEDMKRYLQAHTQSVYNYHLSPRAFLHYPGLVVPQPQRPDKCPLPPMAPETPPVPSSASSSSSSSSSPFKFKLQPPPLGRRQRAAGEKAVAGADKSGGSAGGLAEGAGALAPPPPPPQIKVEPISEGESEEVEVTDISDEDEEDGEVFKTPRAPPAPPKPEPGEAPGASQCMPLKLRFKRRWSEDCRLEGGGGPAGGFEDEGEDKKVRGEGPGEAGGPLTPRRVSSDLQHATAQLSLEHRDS
Method in brief: (§1)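 Yeast served to express human transcription factors as GST fusions, which were then captured on glutathione beads and labelled with DNA barcodes. Pooled with a tag-only sample, they were incubated with 200 nmole of a 16-mer random double-stranded DNA library for 30 min at room temperature in Tris/NaCl/DTT/glycerol buffer, washed, crosslinked with 0.1% formaldehyde, ligated by proximity, amplified by PCR and sequenced. Dividing each hexamer's read frequency for a factor by its frequency for the tag-only sample gives the binding signal.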

ETV7 = target: T2, ETV7 (Homo sapiens, UniProt Q9Y603 1-341)
T2 sequence: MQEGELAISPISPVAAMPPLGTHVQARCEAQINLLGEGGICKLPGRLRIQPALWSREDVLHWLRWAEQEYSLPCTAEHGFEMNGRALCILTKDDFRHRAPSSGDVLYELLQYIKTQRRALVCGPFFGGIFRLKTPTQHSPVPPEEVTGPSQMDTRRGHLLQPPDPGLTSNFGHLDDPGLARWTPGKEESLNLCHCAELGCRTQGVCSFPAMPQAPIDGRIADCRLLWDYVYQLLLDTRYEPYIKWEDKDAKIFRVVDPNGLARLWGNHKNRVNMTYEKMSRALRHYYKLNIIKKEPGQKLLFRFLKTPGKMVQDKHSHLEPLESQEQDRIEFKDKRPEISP
Method in brief: as §1

ETV3 = target: T3, ETV3 (Homo sapiens, UniProt P41162-2 1-143)
T3 sequence: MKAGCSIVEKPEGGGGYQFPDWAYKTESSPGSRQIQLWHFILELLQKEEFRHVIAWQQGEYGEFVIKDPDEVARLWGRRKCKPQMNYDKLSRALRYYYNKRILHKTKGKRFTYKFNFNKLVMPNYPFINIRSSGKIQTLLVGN
Method in brief: as §1

ETV1 = ETV1 (Homo sapiens, UniProt P50549 1-477)
Method in brief: as §1

ETV3L = target: T4, ETV3L (Homo sapiens, UniProt Q6ZN32 1-361)
T4 sequence: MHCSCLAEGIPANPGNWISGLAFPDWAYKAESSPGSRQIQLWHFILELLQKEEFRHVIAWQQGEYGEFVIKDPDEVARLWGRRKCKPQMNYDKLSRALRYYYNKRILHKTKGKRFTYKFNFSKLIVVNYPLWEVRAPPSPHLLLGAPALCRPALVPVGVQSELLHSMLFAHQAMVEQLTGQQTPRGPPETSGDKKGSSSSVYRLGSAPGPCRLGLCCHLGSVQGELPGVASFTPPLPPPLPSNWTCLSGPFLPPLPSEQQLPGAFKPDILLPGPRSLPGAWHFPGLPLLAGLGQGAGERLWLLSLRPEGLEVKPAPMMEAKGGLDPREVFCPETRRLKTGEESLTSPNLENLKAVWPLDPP
Method in brief: as §1

ELK3 = target: T5, ELK3 (Homo sapiens, UniProt P41970 1-407)
T5 sequence: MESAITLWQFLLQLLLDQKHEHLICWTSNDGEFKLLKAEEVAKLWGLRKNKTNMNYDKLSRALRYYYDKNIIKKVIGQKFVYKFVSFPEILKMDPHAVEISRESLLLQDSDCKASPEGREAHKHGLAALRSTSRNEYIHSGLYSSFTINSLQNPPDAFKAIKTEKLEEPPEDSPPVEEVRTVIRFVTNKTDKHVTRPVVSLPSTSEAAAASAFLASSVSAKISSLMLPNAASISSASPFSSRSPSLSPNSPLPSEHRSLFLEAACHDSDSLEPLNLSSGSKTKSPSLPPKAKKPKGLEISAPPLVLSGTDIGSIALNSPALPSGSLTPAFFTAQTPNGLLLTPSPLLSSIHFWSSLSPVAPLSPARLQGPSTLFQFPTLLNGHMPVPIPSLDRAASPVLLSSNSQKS
Method in brief: as §1

SPDEF = target: T6, SPDEF (Homo sapiens, UniProt O95238 1-335)
T6 sequence: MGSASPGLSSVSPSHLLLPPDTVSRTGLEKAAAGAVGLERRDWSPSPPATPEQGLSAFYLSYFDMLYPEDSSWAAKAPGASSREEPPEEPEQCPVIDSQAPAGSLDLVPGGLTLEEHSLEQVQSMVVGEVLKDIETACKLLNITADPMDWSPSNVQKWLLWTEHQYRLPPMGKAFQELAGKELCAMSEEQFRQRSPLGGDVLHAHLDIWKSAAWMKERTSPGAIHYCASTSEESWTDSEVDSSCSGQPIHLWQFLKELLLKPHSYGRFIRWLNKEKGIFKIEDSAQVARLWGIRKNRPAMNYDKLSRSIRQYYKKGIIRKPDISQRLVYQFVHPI
Method in brief: as §1

SPIB = SPIB (Homo sapiens, UniProt Q01892 1-262)
Method in brief: as §1

FEV = target: T7, FEV (Homo sapiens, UniProt Q99581 1-238)
T7 sequence: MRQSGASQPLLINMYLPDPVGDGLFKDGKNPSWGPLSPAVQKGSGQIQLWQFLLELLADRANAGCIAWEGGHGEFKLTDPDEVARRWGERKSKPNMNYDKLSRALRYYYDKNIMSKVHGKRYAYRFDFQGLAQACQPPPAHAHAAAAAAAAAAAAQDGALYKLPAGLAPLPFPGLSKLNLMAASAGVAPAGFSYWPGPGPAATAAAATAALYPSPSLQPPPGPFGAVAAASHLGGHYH
Method in brief: as §1

ELF5 = target: T8, ELF5 (Homo sapiens, UniProt Q9UKW6-2 1-255)
T8 sequence: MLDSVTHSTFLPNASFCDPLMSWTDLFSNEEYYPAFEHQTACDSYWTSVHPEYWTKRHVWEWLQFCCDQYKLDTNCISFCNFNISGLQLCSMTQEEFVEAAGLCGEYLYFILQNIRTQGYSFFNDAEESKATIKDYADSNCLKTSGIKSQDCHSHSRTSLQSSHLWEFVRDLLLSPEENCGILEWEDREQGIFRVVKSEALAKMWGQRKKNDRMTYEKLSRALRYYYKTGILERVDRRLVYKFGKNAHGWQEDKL
Method in brief: as §1

ERG = target: T9, ERG (Homo sapiens, UniProt P11308 1-479)
T9 sequence: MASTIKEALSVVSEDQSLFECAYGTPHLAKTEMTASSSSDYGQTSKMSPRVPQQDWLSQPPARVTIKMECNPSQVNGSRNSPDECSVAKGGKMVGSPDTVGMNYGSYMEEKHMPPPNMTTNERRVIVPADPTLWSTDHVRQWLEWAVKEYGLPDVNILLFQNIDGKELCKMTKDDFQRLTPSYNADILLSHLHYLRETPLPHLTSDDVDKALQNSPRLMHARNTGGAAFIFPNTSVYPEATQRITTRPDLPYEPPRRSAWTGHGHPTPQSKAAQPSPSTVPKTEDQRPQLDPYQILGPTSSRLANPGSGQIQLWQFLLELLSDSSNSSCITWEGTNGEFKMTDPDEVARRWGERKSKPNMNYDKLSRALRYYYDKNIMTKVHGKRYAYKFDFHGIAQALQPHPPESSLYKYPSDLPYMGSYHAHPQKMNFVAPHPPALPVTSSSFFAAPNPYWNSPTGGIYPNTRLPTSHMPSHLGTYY
Method in brief: as §1

GABPA = target: T10, GABPA (Homo sapiens, UniProt Q06546 1-454)
T10 sequence: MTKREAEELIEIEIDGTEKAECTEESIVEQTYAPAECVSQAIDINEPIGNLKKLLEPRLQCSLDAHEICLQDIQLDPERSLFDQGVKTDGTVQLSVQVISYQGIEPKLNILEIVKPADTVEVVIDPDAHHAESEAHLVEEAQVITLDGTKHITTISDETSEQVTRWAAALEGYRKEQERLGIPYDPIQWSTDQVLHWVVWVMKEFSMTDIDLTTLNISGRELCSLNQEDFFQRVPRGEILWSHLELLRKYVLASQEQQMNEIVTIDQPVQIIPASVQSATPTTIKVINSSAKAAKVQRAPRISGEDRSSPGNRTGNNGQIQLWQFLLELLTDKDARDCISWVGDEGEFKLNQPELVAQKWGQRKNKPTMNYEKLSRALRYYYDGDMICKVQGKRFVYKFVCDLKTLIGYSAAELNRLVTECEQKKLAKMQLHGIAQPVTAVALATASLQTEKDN
Method in brief: as §1

Sequence of ETV1 (P50549 whole entry): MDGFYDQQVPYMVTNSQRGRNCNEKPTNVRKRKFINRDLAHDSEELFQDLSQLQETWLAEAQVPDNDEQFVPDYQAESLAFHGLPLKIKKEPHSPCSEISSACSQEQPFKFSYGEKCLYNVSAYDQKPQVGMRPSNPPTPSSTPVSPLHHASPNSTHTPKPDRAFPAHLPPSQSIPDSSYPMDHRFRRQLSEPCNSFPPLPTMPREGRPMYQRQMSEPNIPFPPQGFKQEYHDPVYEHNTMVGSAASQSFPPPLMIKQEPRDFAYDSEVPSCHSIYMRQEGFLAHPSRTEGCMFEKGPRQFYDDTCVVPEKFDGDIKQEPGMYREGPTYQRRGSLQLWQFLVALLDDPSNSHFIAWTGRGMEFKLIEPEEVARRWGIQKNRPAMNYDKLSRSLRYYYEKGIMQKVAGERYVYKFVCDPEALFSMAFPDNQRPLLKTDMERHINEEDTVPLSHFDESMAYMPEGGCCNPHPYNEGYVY
Sequence of SPIB (Q01892 whole entry): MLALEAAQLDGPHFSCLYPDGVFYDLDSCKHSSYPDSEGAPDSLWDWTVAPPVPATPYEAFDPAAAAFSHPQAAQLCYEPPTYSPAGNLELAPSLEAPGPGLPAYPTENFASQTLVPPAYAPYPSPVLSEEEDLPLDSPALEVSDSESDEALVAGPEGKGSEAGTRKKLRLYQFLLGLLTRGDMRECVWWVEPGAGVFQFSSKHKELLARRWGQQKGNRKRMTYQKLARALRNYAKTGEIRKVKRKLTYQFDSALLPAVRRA

Sequence: GACAAA
- binding signal (ERF): 1.06 fold enrichment (6-mer frequency, TF over GST control)
- binding signal (ETV7): 1.1 fold enrichment (6-mer frequency, TF over GST control)

Sequence: TTGGAC
- binding signal (ERF): 1.02 fold enrichment (6-mer frequency, TF over GST control)
- binding signal (ETV3): 1.01 fold enrichment (6-mer frequency, TF over GST control)

Sequence: GGTGCT
- binding signal (ETV1): 1.08 fold enrichment (6-mer frequency, TF over GST control)

Sequence: AGCGCA
- binding signal (ETV3L): 1.01 fold enrichment (6-mer frequency, TF over GST control)

Sequence: CAGCAA
- binding signal (ELK3): 1.01 fold enrichment (6-mer frequency, TF over GST control)
- binding signal (ERF): 1.04 fold enrichment (6-mer frequency, TF over GST control)
- binding signal (ETV7): 1.06 fold enrichment (6-mer frequency, TF over GST control)

Sequence: GATGTG
- binding signal (SPDEF): 1.18 fold enrichment (6-mer frequency, TF over GST control)
- binding signal (ETV3): 1.01 fold enrichment (6-mer frequency, TF over GST control)

Sequence: CGGTAC
- binding signal (SPIB): 1.06 fold enrichment (6-mer frequency, TF over GST control)
- binding signal (FEV): 1.05 fold enrichment (6-mer frequency, TF over GST control)
- binding signal (ETV1): 1.01 fold enrichment (6-mer frequency, TF over GST control)
- binding signal (SPDEF): 1.07 fold enrichment (6-mer frequency, TF over GST control)
- binding signal (ELF5): 1.02 fold enrichment (6-mer frequency, TF over GST control)

Sequence: CCTGTC
- binding signal (ERG): 1.01 fold enrichment (6-mer frequency, TF over GST control)
- binding signal (ETV7): 1.03 fold enrichment (6-mer frequency, TF over GST control)

Sequence: GTCTGT
- binding signal (ETV1): 1.01 fold enrichment (6-mer frequency, TF over GST control)

Sequence: GCAACG
- binding signal (GABPA): 1.03 fold enrichment (6-mer frequency, TF over GST control)
- binding signal (ERG): 1 fold enrichment (6-mer frequency, TF over GST control)
- binding signal (ERF): 1.01 fold enrichment (6-mer frequency, TF over GST control)

Sequence: GTGGAC
- binding signal (ERF): 1.03 fold enrichment (6-mer frequency, TF over GST control)

Sequence: TGGGCC
- binding signal (ERF): 1.03 fold enrichment (6-mer frequency, TF over GST control)

From PMC7862700, “An all-to-all approach to the identification of sequence-specific readers for epigenetic DNA modifications on cytosine”
